Experimental data reported in the supplement of paper PMC9897528.
A number with no mark means an inactive call.

Tested on: Scedosporium aurantiacum CBS 136046
Test: growth inhibition relative to DMSO control (OD600); higher = more antifungal activity, active = 80 or more; extreme values may be limits of the assay
Details: 5 µM; 72 h; 37 °C
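Also: conidia screened in RPMI 1640 medium under 5% CO2, growth read by spectrophotometer, medium with 0.5% DMSO serving as the untreated reference.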

Compound | growth inhibition
Nc1nc2c(ncn2COC(CO)CO)c(=O)[nH]1 | 11.1%
CC(=O)N1CCN(c2ccc(OCC3COC(Cn4ccnc4)(c4ccc(Cl)cc4Cl)O3)cc2)CC1 (configuration not stated) | 83.2% (active)
O=C(O)c1ccc(-n2nc(-c3ccccc3O)nc2-c2ccccc2O)cc1 | 0.0499%
CCc1c(O)nc2ccc(F)cc2c1OCC1CCC1 | 23.8%
Cc1cc(C)n2nc(C(=O)NS(=O)(=O)c3c(C)cccc3OC(F)(F)F)nc2n1 | 0%
CCCCc1ccc(S(=O)(=O)Nc2cc(C)on2)cc1 | 2.13%
O=C(O)COc1cccc2c1CC[C@](O)(COC(=O)N(c1ccccc1)c1ccccc1)C2 | 0.943%
Cc1onc(-c2ccccc2Cl)c1C(=O)N[C@@H]1C(=O)N2[C@@H]1SC(C)(C)[C@@H]2C(=O)O | 0.0225%
C[C@H]1[C@@H](c2cccc(C(F)(F)F)c2)OC(=O)N1C(=O)NCc1cncc2ccccc12 | 11.5%
Nc1cc(-c2nc3ccccc3[nH]2)n[nH]c1=O | 1.56%
CN1CCN(Cc2ccc(-c3cnc4[nH]cc(-c5ccc6[nH]ccc6c5)c4c3)cc2)CC1 | 54.5%
CCCCCc1ccc(C(=O)NCCn2cc(CCCCCc3c[nH]c(N)n3)nn2)cc1 | 46%
COC1CC2CCC(C)C(O)(O2)C(=O)C(=O)N2CCCCC2C(=O)OC(C(C)CC2CCC(OCCO)C(OC)C2)CC(=O)C(C)/C=C(\C)C(O)C(OC)C(=O)C(C)CC(C)/C=C/C=C/C=C/1C (configuration not stated) | 10.9%
CC1CCc2c(N3CCC(O)CC3)c(F)cc3c(=O)c(C(=O)O)cn1c23 (configuration not stated) | 16.2%
Nc1nc(C(F)(F)F)cc2c1[nH]c(=O)n2Cc1ccccc1 | 18.8%
CC[C@H](NC(=O)[C@H](C)NC)C(=O)N1C[C@@H](O)C[C@H]1Cc1c(-c2[nH]c3cc(F)ccc3c2C[C@@H]2C[C@H](O)CN2C(=O)[C@H](CC)NC(=O)[C@H](C)NC)[nH]c2cc(F)ccc12 | 6.5%
Oc1ccc2[nH]c(-c3ccccc3)nc2c1 | 26.7%
O=C(Nc1ccc(N2CCN(C(=O)c3ccccc3)CC2)cc1)c1ccc2c(c1)OCO2 | 16.5%
CCCNc1ccc(S(=O)(=O)Nc2cc(C)on2)cc1 | 0.262%
C=C(C)n1c(=O)n(Cc2ccccc2C)c2ccccc21 | 21.5%
O=C(/C=C/n1cnc(-c2cc(C(F)(F)F)cc(C(F)(F)F)c2)n1)NNc1cnccn1 | 26.3%
NC(=O)c1[nH]c2ccc(S(N)(=O)=O)cc2c1-c1ccccc1 | 34.5%
